Measurements taken from PubChem BioAssay (NCATS).
Inconclusive results are not listed. Where a call stands in place of a potency, no number is given. Values without a mark were called inactive. Active and inactive are the calls of the source. Calls follow the shape of the full dose curve.

Assay: Cytotoxicity counterscreen for inhibitors of SARS-CoV-2 cell entry (AID 1645845); also: nearly all actives have a fitted effect of over 50% in size
Conditions: cell viability (SARS-CoV-2 entry assay cells); series mostly up to 57.1 µM; activity change, negative = cytotoxicity: at the top concentration
Procedure, shortened: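 HEK293-ACE2 cells (Expi293F stably expressing human ACE2) seeded overnight, then compound for 1 h plus 48 h at 37C. Viability as ATP content by luminescence; normalized to wells with cells and media-only wells.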
Potency is read from the fitted curve at half-maximal effect.

Row | SMILES | Potency | outcome | activity change, negative = cytotoxicity
1 | O=C(O)c1cn(-c2ccc(F)cc2)c2cc(N3CCNCC3)c(F)cc2c1=O | inactive |  | 
2 | c1ccc(CC2=NCCN2)cc1 |  | inactive | 
3 | O=C(Nc1ccc([N+](=O)[O-])cc1)Nc1ccc([N+](=O)[O-])cc1 |  | inactive | 
4 | COc1ccc2c(c1)C(=O)N(CCc1ccc(S(=O)(=O)NC(=O)NC3CCCCC3)cc1)C(=O)C2(C)C |  | inactive | 
5 | OC(CCN1CCCCC1)(c1ccccc1)C1CC2C=CC1C2 (centres undefined) | inactive |  | 
6 | CN(C)CCOc1ccccc1Cc1ccccc1 |  |  | -8.72%
7 | CN1[C@@H]2CC[C@H]1CC(OC(=O)c1c[nH]c3ccccc13)C2 (some centres undefined) |  |  | -9.62%
8 | O=C1NCCN1CCN1CCC(c2cn(-c3ccc(F)cc3)c3ccc(Cl)cc23)CC1 | 28.2 µM (active) |  | 
9 | CCOC(=O)Cn1cccc1-c1nc(-c2ccc(OC)cc2)c(-c2ccc(OC)cc2)s1 |  | inactive | 
10 | Cc1ccc(/C(=C\CN2CCCC2)c2ccccn2)cc1 |  | inactive | 
11 | NS(=O)(=O)c1cc2c(cc1Cl)CN(C1CCCCC1)C2=O |  | inactive | 
12 | CCOC(=O)n1ccn(C)c1=S |  | inactive | 
13 | CCCCN(CCCC)CC(O)c1cc(Cl)cc2c1-c1ccc(Cl)cc1/C2=C/c1ccc(Cl)cc1 (centres undefined) |  |  | 1.17%
14 | CCCCOc1ccc(C(=O)CCN2CCCCC2)cc1 |  |  | -33.4%
15 | CCOC(=O)[C@H](CCc1ccccc1)N[C@@H](C)C(=O)N(CC(=O)O)C1Cc2ccccc2C1 |  | inactive | 
16 | CN1CCCC(n2nc(Cc3ccc(Cl)cc3)c3ccccc3c2=O)CC1 (centres undefined) |  | inactive | 
17 | CC[N+]1(CC)CCC(=C(c2ccccc2)c2ccccc2)C1C (centres undefined) |  |  | 0.0438%
18 | CN(C)CC[C@@H](c1ccc(Cl)cc1)c1ccccn1 |  | inactive | 
19 | CC(C)C[C@@H]1[C@H](c2ccccc2)OC(=O)N1CCCN1CCCCCC1 |  |  | 3.81%
20 | CC1CCCCN1CCCOC(=O)c1ccc(OC2CCCCC2)cc1 (centres undefined) |  | inactive | 

Row | SMILES | Potency | outcome | activity change, negative = cytotoxicity
21 | Oc1ccc(O)cc1 |  |  | 0.129%
22 | CCc1ccc(C(=O)C(C)CN2CCCCC2)cc1 (centres undefined) |  | inactive | 
23 | C(=C\c1ccccc1)/CN1CCN(C(c2ccccc2)c2ccccc2)CC1 |  | inactive | 
24 | CCN(CC)CCCC(C)Nc1c2ccc(Cl)cc2nc2ccc(OC)cc12 (centres undefined) |  |  | -12.7%
25 | CCOC(=O)[C@H](CCc1ccccc1)N[C@H]1CS[C@H](c2cccs2)CN(CC(=O)O)C1=O | inactive |  | 
26 | O=C1N(c2ccccc2)c2ccccc2C1(Cc1ccncc1)Cc1ccncc1 |  | inactive | 
27 | CC[C@H](c1ccc(O)cc1)[C@@H](CC)c1ccc(O)cc1 |  |  | -18.8%
28 | Nc1c2c(nc3ccccc13)CCCC2 | inactive |  | 
29 | CCCCCOc1ccc(C2SC(=O)NC2=O)cc1OCC (centres undefined) |  | inactive | 
30 | O=C(CCCN1CCC(O)(c2ccc(Br)cc2)CC1)c1ccc(F)cc1 |  |  | -18.6%
31 | C/C=C(/C(=C/C)c1ccc(O)cc1)c1ccc(O)cc1 |  |  | -18.7%
32 | O=c1[nH]c2ccccc2n1CCCN1CCN(C(c2ccccc2)c2ccccc2)CC1 |  | inactive | 
33 | CC(=O)Oc1ccc(C(=C2CCCCC2)c2ccc(OC(C)=O)cc2)cc1 |  | inactive | 
34 | C[C@@H](O)[C@H](N)C(=O)O |  |  | -0.682% [at 27.1 µM]
35 | CO[C@@H]1[C@@H](O[C@@H]2O[C@H](C)[C@@H](O[C@H]3C[C@@](C)(O)[C@@H](O)[C@H](C)O3)[C@H](N(C)C)[C@H]2O)[C@@H](CC=O)C[C@@H](C)[C@@H](O[C@@H]2CC[C@H](N(C)C)[C@@H](C)O2)/C=C/C=C/C[C@@H](C)OC(=O)C[C@H]1OC(C)=O |  |  | -12.4%
36 | CN(C)[C@@H](CCOc1cccc2ccccc12)c1ccccc1 |  |  | -21.4%
37 | O=C(CCCN1CCN(c2ccccn2)CC1)c1ccc(F)cc1 |  |  | 3.15%
38 | CCOC(=O)OC(C)OC(=O)[C@@H]1N2C(=O)[C@@H](NC(=O)[C@H](N)c3ccccc3)[C@H]2SC1(C)C (some centres undefined) |  | inactive | 
39 | Oc1ccc(CCNCCCCCCNCCc2ccccc2)cc1O |  |  | -4.56%
